# Only a selection was taken, and hits are over-represented in it overall.
# Pf Dd2 inh: Plasmodium falciparum Dd2 growth inhibition; P. falciparum Dd2 growth, SYBR Green, 72 h; Potency, µM (doses to about 28.9 µM), without a hit: at the top dose activity, negative = inhibition, hits mostly inhibitors; hit rate 4.3% among 120,000; active = well fitted inhibition curve with a large enough effect;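 note: plate controls were DMSO vehicle for no effect and reference drug for full effect; nearly all actives have a fitted effect of over 65% in size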
#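 Readout: SYBR Green fluorescence, 485 nm excitation, 535 nm emission, after ~16 h lysis at 37C. Before that, Dd2-infected red cells (2.5% hematocrit) grew 72 h with compound, 29 uM top final concentration.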
# * marks the source's active call; other numbers are inactive results; i = inactive; ! = repeats disagree; [ ] = remark or other dose. Potency is the fitted concentration of half-maximal effect.
SMILES,Pf Dd2 inh
O=C(c1ccc2c(c1)OCO2)N1CCN(c2cc(-c3ccc(F)cc3)[nH]n2)CC1,i
CCc1cn(C[C@H](NC2CCOCC2)C(=O)O)c(=O)[nH]c1=O,14%[44.1 µM]
COc1cccc(-c2[nH]cnc2-c2ccccc2)c1OCCCn1ccnc1,3.2µM*
O=C(CN1CC2CC(C1)[C@H]1CCCC(=O)N1C2)NCc1ccccn1 (stereo not given in full),7%
O=C(CC1=CCCCC1)N1CCc2nn(CC3CC3)c(=O)n2CC1,14%
CC1=C(C(=O)OC(C)(C)C)C(c2ccccc2)N2C(CC(=O)N3CCCC3)=CSC2=N1 (stereo not given),-17%
Cc1ccc(NC(=O)c2ncn(-c3ccccc3)n2)cc1Cl,9%
COC1CCC12CCN(C(=O)C1CC1)CC2 (stereo not given),31%
O=C(c1ccc2ccccc2n1)N1CCC(n2c(=O)[nH]c3ccccc32)CC1,-21%
COc1ccc(CN2CCC3(CC2)CC(O)CCO3)cc1 (stereo not given),-25%
O=C(Cn1cc2c(n1)CCCC2)Nc1cc(C(F)(F)F)ccc1Cl,7.1µM*
CN(CC1CCOC1)S(=O)(=O)c1cc(F)cc(F)c1 (stereo not given),15%[5.79 µM]
COc1ccc(N2CCN(C(=O)Cn3ccn4nc(-c5ccccc5)c(CO)c4c3=O)CC2)cc1,i
Cc1ccc(C2NC(=O)N(CC(=O)Nc3ccccc3F)C3=C2C(=O)OC3)cc1 (stereo not given),i
CCCCN(C)CCNC(=O)C1CCN(c2nc3ccc(CC)cc3s2)CC1,10µM*
Cc1ccc(N2C(=O)N(Cc3cccc(Cl)c3)c3ccccc3S2(=O)=O)cc1,-7%
CCOc1ccc(C(=O)N[C@H]2CCOC[C@H]2C2CCOCC2)o1,-4%
Cc1ccc(C#N)c(N2CC[C@@]3(O)CCN(S(=O)(=O)N(C)C)C[C@H]3C2)n1,-16%
Cc1ccc(C)c(CC(=O)NCc2cc3n(n2)CCCN(CC(C)C)C3)c1,-19%
Cc1ccc(CNC(=O)N2CCCCCCNC(=O)[C@@H]3CCCC[C@@H]32)cc1,-17%
Cc1c(C(C)NC(=O)C(=O)c2ccco2)cnn1-c1cccc2ccccc12 (stereo not given),23%
CNC(=O)c1c(NC(=O)/C=C/c2ccccc2Cl)sc2c1CCC2,-17%
CCOc1ccc(C(=O)Nc2ccc3nc(SCCOc4ccccc4)sc3c2)cc1,-14%
COc1ccccc1C(O)c1nc(Nc2cccc(F)c2)n[nH]1 (stereo not given),i
Cc1cc2oc(=O)c(CC(=O)O)c(C)c2c2occ(-c3ccccc3)c12,-14%
SMILES,Pf Dd2 inh
Nc1nc(C2CC(NC(=O)Cn3cnc4ccccc4c3=O)C2)cc(=O)[nH]1 (stereo not given),1%
O=C(Cc1ccc(N(Cc2ccc(F)cc2)C(=O)c2ccco2)cc1)NCC1CC1,-5%
O=[S+]1([O-])NC2(CCN(Cc3ccsc3)CC2)COc2ccccc21,-16%
COc1ccc(C2C(C(=O)Nc3ccc(C)cc3C)=C(C)Nc3nc(SC)nn32)cc1OC (stereo not given),15%
CN1CC(=O)N(c2ccccc2)Cc2c1ncnc2N1CCC(O)CC1,0%
CCOc1cccc(-c2noc(-c3ncn4c3COC(c3ccc(F)cc3)C4)n2)c1 (stereo not given),-23%
Cc1cccc(CN(C(=O)c2ccco2)c2ccc(CC(=O)N(C)Cc3ccccc3)cc2)c1,-16%
COc1cc(OC)cc(C(=O)N2CCCN(c3cc(-c4ccc(C)c(C)c4)[nH]n3)CC2)c1,11µM*
COc1ccc(Cl)cc1NC(=O)N(C)CC1CCOCC1,-25%
Cc1ccccc1CSc1nc2cccnc2n1Cc1ccc(C(=O)NC2CC2)cc1,i
COc1ccc(CCN(C)C(=O)CC(c2cccc(F)c2)c2cn(C)c3ccccc23)cc1OC (stereo not given),2µM*
O=C(Nc1ccc(F)cc1)Nc1cccc(-c2ccc(N3CCOCC3)nn2)c1,i
Cc1ccc(-c2nnc(Nc3ccc(S(N)(=O)=O)cc3)c3ccccc23)cc1S(=O)(=O)N1CCCCC1,19%
Cc1ccc(S(=O)(=O)NC[C@H]2OC[C@@H](NCc3ccc(S(C)(=O)=O)cc3)[C@@H]2O)cc1,4%
CC(=O)N1CC[C@H](c2nc3ccc(F)cc3[nH]2)C1,-6%[44.1 µM]
CC(=O)N1Cc2ccccc2CC2(CCN(CC3CCCC3)CC2)C1,-26%
COC(=O)c1ccccc1NC(=O)CSc1n[nH]c(C)n1,53%
Cc1cc2nc3n(c(=O)c2n1CC(=O)Nc1cccc(C(F)(F)F)c1)CCCCC3,-23%
O=C(CCc1ccccc1)NCc1nnc2ccc(-c3ccccc3)nn12,-3%
COc1cccc(C(=O)N2CCC(c3nn(-c4ccc(F)cc4)c(=O)[nH]3)CC2)c1,i
CC(=O)Nc1ccc(NC(=O)c2ccc3c(c2)CCN3S(=O)(=O)c2ccc(Cl)cc2)cc1,i
COc1cc(NC(=O)CSc2nc(-c3ccc(C(C)C)cc3)no2)cc(OC)c1,0.71µM*
Cn1nccc1C(=O)N1CCC(Oc2cccnc2)C1 (stereo not given),41%
Cc1ccc(-n2c3c(c(=O)[nH]c2=O)C(NS(=O)(=O)c2ccc(Cl)cc2)(C(F)(F)F)C(=O)N3)cc1 (stereo not given),8.9µM*
CCN(CC)Cc1cnc2c(C(=O)NCCc3cnccn3)cnn2c1,-6%
SMILES,Pf Dd2 inh
CCCSCCCNC(=O)C1CCN(C(=O)c2cc3sccc3n2C)CC1,14µM*
Cn1cc(CN2C[C@H](C(=O)Nc3ccn(C)n3)C[C@@H]2c2cccc(C(F)(F)F)c2)cn1,i
CCOc1ccc(C(=O)Nc2ccc3c(c2)CCCN3S(=O)(=O)c2ccc(C)cc2)cc1,-26%
CC(C)CC(=O)NCCC1CCN(C(=O)Nc2cc(F)cc(F)c2)CC1,-19%
CCN1c2cc(C(=O)N3CCCCC3)ccc2C(=O)N2CCCCCC21 (stereo not given),i
Cc1ccc(CSCC(=O)N2CCN(c3ccc(F)cc3)CC2)cc1,19%
CCOc1ccc(N(CC)S(=O)(=O)N2CCCC(C(=O)Nc3cc(Cl)ccc3OC)C2)cc1 (stereo not given),10µM*
O=C([C@H]1C[C@H](Oc2ccccc2)CN1C(=O)c1ccccc1)N1CCOCC1,-8%
CCOc1ccccc1NC(=O)c1c(NCc2sccc2C)sc2c1CCC(C)C2 (stereo not given),5.6µM*
CCN(Cc1noc(C)n1)C(=O)C1CCC(=O)N(Cc2cccc(F)c2)C1 (stereo not given),-4%
CCOc1ccc(S(=O)(=O)c2cn(CC)c3ccc(F)cc3c2=O)cc1,-2%
COc1ccc(S(=O)(=O)N2CCC(C(=O)Nc3ccc(Oc4ccccc4)cc3)CC2)cc1,-5%
O=c1[nH]ccn1C1CCN(Cc2cccnc2)CC1,-5%[44.1 µM]
O=C(CN1C(=O)CC(c2ccccc2)=Nc2ccccc21)Nc1ccc(Br)cc1,10µM*
O=C(Cc1ccsc1)N[C@@H]1COCC[C@@H]1OCc1cscn1,-5%
CN1CC2(CCCN(C(=O)c3conc3-c3ccccc3)CC2)OC1=O (stereo not given),-1%
Cc1ccc(CN2CCn3c(nnc3[C@@H]3C[C@@H](O)CN3Cc3cccnc3)C2)o1,10%
Cc1cnc(CC2CCN(S(=O)(=O)Cc3ccccc3)C2)n1C(C)C (stereo not given),4.5µM*

# Screening data as filed in PubChem.
